From PubChem BioAssay (NCATS) come the findings set out here.

Inconclusive results are not listed. The source made the active and inactive calls. The call rests on the fitted dose curve; in most records, active means well fitted inhibition curve with a large enough effect; inconclusive means small, poorly fitted or top-dose-only effect; inactive means flat fitted curve, though single readings scatter.
Potency means the concentration at half of the fitted maximal effect.

For one assay, the system named is UISO. As to the kind of experiment: qHTS assay to identify novel small-molecules to repurpose for Merkel cell carcinoma treatment (AID 1296009). Further: nearly all actives have a fitted effect of over 60% in size. Particulars: MCC and control cell lines, CellTiter-Glo viability, 72 h; series mostly up to 46 µM. The procedure, abridged: (§1)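 Luminescence from CellTiter-Glo, read 10 min after addition at room temperature, reported viability following a 72 hr, 37 degree celsius treatment with NPC or MIPE compounds in titration; values normalized to plate controls.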
In the case of `O=C(CN1C(=O)C2(CCCC2)NC[C@H]1c1cc(F)cc(F)c1)Nc1ccc2c(c1)C[C@@]1(C2)C(=O)Nc2ncccc21`, the Potency result was “inactive”. Same read-out and setting: then `CCc1c(O)cc(O)c(C(=O)c2ccc(OCCN3CCOCC3)c(OC)c2)c1CC(=O)N(CCOC)CCOC`, with 1.48 µM (active). Consider `O=C1NC(=O)[C@@H](c2cn3c4c(cccc24)CCC3)[C@H]1c1c[nH]c2ccccc12`, for which the Potency was 1.18 µM (active).

Turning to `COC[C@H](NC(=O)c1cnc(C)s1)C(=O)N[C@@H](COC)C(=O)N[C@@H](Cc1ccccc1)C(=O)[C@@]1(C)CO1`, the Potency was 0.235 µM (active). As for `c1cc(N[C@@H]2CCNC2)nc(-c2cnc3ccc(-c4cn[nH]c4)cn23)c1`, the Potency is 16.6 µM (active). The same measure, in the same setting: then `NS(=O)(=O)OC[C@@H]1C[C@@H](n2ccc3c(N[C@H]4CCc5ccccc54)ncnc32)C[C@H]1O`, with 1.18 µM (active); and `O=c1ccn([C@@H]2O[C@H](CO)[C@H](O)[C@@H]2F)c(=O)[nH]1`, with “inactive”. `COc1cc(CCc2cc(NC(=O)c3ccc(N4C[C@@H](C)N[C@@H](C)C4)cc3)n[nH]2)cc(OC)c1`: the Potency was 23.5 µM (active).

On to `C=CCNC1=C2C[C@@H](C)C[C@H](OC)[C@@H](O)[C@@H](C)C=C(C)[C@H](OC(N)=O)[C@@H](OC)C=CC=C(C)C(=O)NC(=CC1=O)C2=O`, for which the Potency is 1.48 µM (active). On the same count and under the same terms, the value for `N#Cc1cc(NC(=O)Nc2nnc(-c3ccncc3)s2)ccc1-c1cn[nH]c1` was “inactive”; that for `COc1cc(C)c(Sc2cnc(NC(=O)c3ccc(CNC(C)C(C)(C)C)cc3)s2)cc1C(=O)N1CCN(C(C)=O)CC1` (configuration not stated) was 18.7 µM (active); that for `C=C1C[C@@]2(O)O[C@@]3(C[C@H]2C(C)C)[C@H](C)CC[C@H]13` was “inactive”. `CCCNC(=O)[C@H]1O[C@H]1C(=O)N[C@H](C(=O)N1CCC[C@@H]1C(=O)OC)C(C)CC` (some centres not stated): the Potency is 18.7 µM (active).

Regarding `CCOC(=O)C=C[C@H](C[C@@H]1CCNC1=O)NC(=O)[C@@H](CC(=O)[C@@H](NC(=O)c1cc(C)on1)C(C)C)Cc1ccc(F)cc1`, the Potency entry is “inactive”. Consider `NC[C@H]1O[C@H](O[C@H]2[C@@H](O)[C@@H](O[C@H]3O[C@H](CO)[C@@H](O)[C@H](N)[C@@H]3O)[C@H](N)C[C@@H]2N)[C@H](N)C[C@H]1O`, for which the Potency entry was “inactive”. The same measure, in the same setting: the value for `C=CCNc1c(O)cc2c(O)c1C[C@@H](C)C[C@H](OC)[C@@H](O)[C@@H](C)C=C(C)[C@H](OC(N)=O)[C@@H](OC)C=CC=C(C)C(=O)N2` was 2.35 µM (active); that for `CC(C=CC(=O)NO)=C[C@@H](C)C(=O)c1ccc(N(C)C)cc1` was 3.32 µM (active); that for `O=C(C=CC#Cc1cccc(NS(=O)(=O)c2ccccc2)c1)NO` was 16.6 µM (active). Same read-out and setting: then `c1coc(CNc2ncnc3nc[nH]c23)c1`, with “inactive”. On to `CCC(C=C[C@@H]1OC(=O)C=C[C@H]1C)=C[C@H](C)CC=CC(C)=C[C@@H](C)C(=O)[C@@H](C)[C@H](O)[C@@H](C)CC(C)=CC(=O)O`, for which the Potency was 0.022 µM (active). On the same count and under the same terms, the value for `Cc1cc(O)c2c(c1)C(=O)c1cccc(O)c1C2=O` was “inactive”; that for `O=C(NCc1ccccc1)[C@H](Cc1ccccc1)NC(=O)[C@@H]1O[C@@H]1C(=O)NCCc1ccc(O)cc1` was “inactive”; that for `CCOC(=O)C1=C(C)NC(=S)NC1c1cccc(O)c1` (configuration not stated) was 0.148 µM (active). For the compound `O=C(CCCCCCC(=O)Nc1cccnc1)NO`, the Potency was 13.2 µM (active).

For `O=S(=O)(O)CCSSCCS(=O)(=O)O`, the Potency result is “inactive”. Regarding `COc1ccc2c(c1OC)C(=O)OC2[C@H]1c2c(cc3c(c2OC)OCO3)CCN1C` (some centres not stated), the Potency was 0.469 µM (active). The same measure, in the same setting: the value for `CC(C)(C)[N+]([O-])=Cc1ccc(S(=O)(=O)O)cc1S(=O)(=O)O` was “inactive”; that for `C[C@@H](Cc1cc2c(c(C(N)=O)c1)N(CCCO)CC2)NCCOc1ccccc1OCC(F)(F)F` was “inactive”.

For a further assay, the system named is WaGa. The assay is described as above. Particulars: MCC and control cell lines, CellTiter-Glo viability, 72 h; series mostly up to 46 µM. The procedure, abridged:
as §1
In the case of `CN(C)c1ccc(C(=O)NCCCCCCC(=O)NO)cc1`, the Potency was 0.662 µM (active). The same measure, in the same setting: then `Cc1cnc(Nc2ccc(CN3CCOCC3)cc2)nc1Nc1cccc(S(=O)(=O)NC(C)(C)C)c1`, with 10.5 µM (active); and `O=C(CN1C(=O)C2(CCCC2)NC[C@H]1c1cc(F)cc(F)c1)Nc1ccc2c(c1)C[C@@]1(C2)C(=O)Nc2ncccc21`, with “inactive”. Still for that read-out and setting: the value for `COC[C@H](NC(=O)c1cnc(C)s1)C(=O)N[C@@H](COC)C(=O)N[C@@H](Cc1ccccc1)C(=O)[C@@]1(C)CO1` was 0.118 µM (active); that for `CCOC(=O)N1CCN([N+]([O-])=NOc2ccc([N+](=O)[O-])cc2C#N)CC1` was 3.72 µM (active).

As for `NS(=O)(=O)OC[C@@H]1C[C@@H](n2ccc3c(N[C@H]4CCc5ccccc54)ncnc32)C[C@H]1O`, the Potency is 1.48 µM (active). The same measure, in the same setting: then `O=c1ccn([C@@H]2O[C@H](CO)[C@H](O)[C@@H]2F)c(=O)[nH]1`, with “inactive”; and `COc1cc(CCc2cc(NC(=O)c3ccc(N4C[C@@H](C)N[C@@H](C)C4)cc3)n[nH]2)cc(OC)c1`, with “inactive”. On the same count and under the same terms, the value for `C=CCNC1=C2C[C@@H](C)C[C@H](OC)[C@@H](O)[C@@H](C)C=C(C)[C@H](OC(N)=O)[C@@H](OC)C=CC=C(C)C(=O)NC(=CC1=O)C2=O` was 1.66 µM (active); that for `N#Cc1cc(NC(=O)Nc2nnc(-c3ccncc3)s2)ccc1-c1cn[nH]c1` was “inactive”; that for `CC(C)NC[C@@H](C(=O)N1CCN(c2ncnc3c2[C@H](C)C[C@H]3O)CC1)c1ccc(Cl)cc1` was 2.09 µM (active). Take `COc1cc(C)c(Sc2cnc(NC(=O)c3ccc(CNC(C)C(C)(C)C)cc3)s2)cc1C(=O)N1CCN(C(C)=O)CC1` (configuration not stated): the Potency was 16.6 µM (active). Turning to `C=C1C[C@@]2(O)O[C@@]3(C[C@H]2C(C)C)[C@H](C)CC[C@H]13`, the Potency result was “inactive”. As to `CCCNC(=O)[C@H]1O[C@H]1C(=O)N[C@H](C(=O)N1CCC[C@@H]1C(=O)OC)C(C)CC` (some centres not stated), the Potency was 8.33 µM (active). Still for that read-out and setting: the value for `CCOC(=O)C=C[C@H](C[C@@H]1CCNC1=O)NC(=O)[C@@H](CC(=O)[C@@H](NC(=O)c1cc(C)on1)C(C)C)Cc1ccc(F)cc1` was “inactive”.

Turning to `NC[C@H]1O[C@H](O[C@H]2[C@@H](O)[C@@H](O[C@H]3O[C@H](CO)[C@@H](O)[C@H](N)[C@@H]3O)[C@H](N)C[C@@H]2N)[C@H](N)C[C@H]1O`, the Potency entry was “inactive”. The same measure, in the same setting: then `C=CCNc1c(O)cc2c(O)c1C[C@@H](C)C[C@H](OC)[C@@H](O)[C@@H](C)C=C(C)[C@H](OC(N)=O)[C@@H](OC)C=CC=C(C)C(=O)N2`, with 2.09 µM (active). On the same count and under the same terms, the value for `CC(C=CC(=O)NO)=C[C@@H](C)C(=O)c1ccc(N(C)C)cc1` was 0.743 µM (active); that for `O=C(C=CC#Cc1cccc(NS(=O)(=O)c2ccccc2)c1)NO` was 1.18 µM (active); that for `c1coc(CNc2ncnc3nc[nH]c23)c1` was “inactive”. Still for that read-out and setting: then `Cc1cc(O)c2c(c1)C(=O)c1cccc(O)c1C2=O`, with “inactive”; and `CCOC(=O)C1=C(C)NC(=S)NC1c1cccc(O)c1` (configuration not stated), with 0.0526 µM (active).

For the compound `O=C(CCCCCCC(=O)Nc1cccnc1)NO`, the Potency is 2.35 µM (active). For the compound `CCOc1cc2ncc(C#N)c(Nc3ccc(OCc4ccccn4)c(Cl)c3)c2cc1NC(=O)C=CCN(C)C`, the Potency result is “inactive”.

In the case of `O=S(=O)(O)CCSSCCS(=O)(=O)O`, the Potency entry is “inactive”.

Consider `C=CC(=O)Nc1ccc2ncnc(Nc3ccc(OCc4cccc(F)c4)c(Cl)c3)c2c1`, for which the Potency was 0.0332 µM (active). Still for that read-out and setting: the value for `COc1cccc2c1C(=O)c1c(O)c3c(c(O)c1C2=O)C[C@@](O)(C(=O)CO)C[C@@H]3O[C@H]1C[C@H](N)[C@@H](O)[C@H](C)O1` was 0.0935 µM (active); that for `CC(C)(C)[N+]([O-])=Cc1ccc(S(=O)(=O)O)cc1S(=O)(=O)O` was “inactive”; that for `C[C@@H](Cc1cc2c(c(C(N)=O)c1)N(CCCO)CC2)NCCOc1ccccc1OCC(F)(F)F` was “inactive”.
